78 molecules from article PMC4336329 (PLoS ONE, 2015) can be followed below.

About 14,000 (4.5%) of roughly 310,000 compounds showed an effect of 50% or more. Effects have a minus sign here. Shown is part of a subset that was picked to be rich in strong results.
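Further: peak tail current of the secondary pulse compared with the same well before compound.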

Sequence of human ether-à-go-go-related gene (hERG) potassium channel (Q12809 whole entry, looked up): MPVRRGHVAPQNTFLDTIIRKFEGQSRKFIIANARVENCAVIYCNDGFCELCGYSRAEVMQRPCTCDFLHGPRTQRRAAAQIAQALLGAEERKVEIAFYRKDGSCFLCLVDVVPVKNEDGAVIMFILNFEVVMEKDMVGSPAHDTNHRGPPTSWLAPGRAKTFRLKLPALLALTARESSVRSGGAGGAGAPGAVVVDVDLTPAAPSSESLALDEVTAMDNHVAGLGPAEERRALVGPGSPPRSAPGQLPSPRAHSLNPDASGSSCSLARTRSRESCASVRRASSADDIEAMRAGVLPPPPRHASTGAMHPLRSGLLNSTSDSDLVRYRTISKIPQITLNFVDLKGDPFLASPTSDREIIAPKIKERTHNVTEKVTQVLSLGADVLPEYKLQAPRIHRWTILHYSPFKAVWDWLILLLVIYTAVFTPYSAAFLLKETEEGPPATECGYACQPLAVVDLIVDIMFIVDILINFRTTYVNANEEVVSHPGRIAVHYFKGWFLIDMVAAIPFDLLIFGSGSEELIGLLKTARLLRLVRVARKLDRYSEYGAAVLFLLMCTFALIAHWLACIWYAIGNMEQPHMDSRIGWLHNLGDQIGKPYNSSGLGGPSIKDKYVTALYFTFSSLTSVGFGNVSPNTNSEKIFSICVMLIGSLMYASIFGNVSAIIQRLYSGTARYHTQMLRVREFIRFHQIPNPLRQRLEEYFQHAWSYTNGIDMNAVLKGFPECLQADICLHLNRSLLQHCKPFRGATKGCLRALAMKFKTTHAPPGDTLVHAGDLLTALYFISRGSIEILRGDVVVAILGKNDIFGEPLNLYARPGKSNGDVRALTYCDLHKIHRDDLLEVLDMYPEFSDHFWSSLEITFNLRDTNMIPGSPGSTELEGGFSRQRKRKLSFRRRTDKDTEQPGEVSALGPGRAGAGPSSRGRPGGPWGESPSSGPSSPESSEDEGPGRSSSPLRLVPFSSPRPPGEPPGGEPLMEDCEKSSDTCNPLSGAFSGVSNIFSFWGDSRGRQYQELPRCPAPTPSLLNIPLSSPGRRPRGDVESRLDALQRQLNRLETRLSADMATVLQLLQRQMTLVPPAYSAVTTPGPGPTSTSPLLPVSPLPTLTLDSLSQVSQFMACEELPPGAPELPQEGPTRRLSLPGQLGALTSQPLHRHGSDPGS

The assay addresses human ether-à-go-go-related gene (hERG) potassium channel (human, UniProt Q12809). Nature of the assay: primary screen, population patch clamp on CHO cells stably expressing hERG; higher = less effect of the substance.
Regarding `CS(=O)(=O)O.Cc1cccc(/C=C2/C(=O)/C(=C/c3ccccc3C)C3CCC2N3C)c1` (stereo not drawn), the “hERG current change (%, negative = inhibition) at 10uM” value came to 6.11%.
Then `CCOC(=O)c1cccc(S(=O)(=O)N2CCCC2)c1`, with 8.7%; and `Cc1cc(C(=O)Nc2ncn[nH]2)ccc1[N+](=O)[O-]`, with 26.3%.
Then `Fc1ccccc1CNc1ccc(Cl)c(Cl)c1`, with 9.9%; and `CCCOC(=O)Nc1ccccc1C(N)=O`, with 4.61%.
In the case of `Cc1cc(C)n2nc(SCC(=O)NC3CCCCC3)nc2n1` it was 1.68%; in that of `COc1cc(CNCCCN2CCOCC2)c(Br)cc1OC(C)C.Cl`, 5.58%.
As to `CC1CN(CCCCOc2ccc(F)cc2)CC(C)O1.O=C(O)C(=O)O` (stereo not drawn), the “hERG current change (%, negative = inhibition) at 10uM” value is given as -42.7%.
Then `Cn1c(SCC(=O)N2CCN(c3ccccc3)CC2)nnc1-c1c[nH]c2ccccc12`, with -50.5%; and `Cc1cc(NC(=O)Nc2ccc(OCc3ccccc3)cc2)n(C)n1`, with 23.8%.
Then `CN1CC(=O)N=C1N.Cl`, with -50.1%; and `Cc1cc(N2CCN(C)CC2)nc2ccc(NC(=O)CCC(=O)NCc3ccco3)cc12`, with 7.05%.
Then `COc1ccc(CN2CCN(CCCCOc3ccc(Cl)cc3)CC2)c(OC)c1OC.O=C(O)C(=O)O`, with -74.4%; and `O=C(O)C(=O)O.O=[N+]([O-])c1ccc(Oc2ccc(C(F)(F)F)cn2)cc1`, with -53.9%; and `COc1cc2c(c(OC)c1OC)-c1c(cc3c(c1O)OCO3)C[C@@H](C)[C@@H](C)C2`, with 0.26%.
On to `CN(CC(=O)Nc1ccc(Cl)cc1)CC(=O)Nc1cccc2ccccc12`, for which the “hERG current change (%, negative = inhibition) at 10uM” value is listed as -2.26%.
Then `CCOc1ccc(N2CC(C(=O)N3CCCc4ccccc43)CC2=O)cc1` (stereo not drawn), with -62.6%; and `O=S(=O)(c1cccc(F)c1)N1CCN(Cc2ccc3c(c2)OCO3)CC1`, with -35.8%.
In the case of `COc1ccc(Nc2nc(C)cc(C)n2)cc1Cl.Cl` it was 0.588%; in that of `O=C(CCc1nnc(CCCCc2ccccc2)o1)N1CCN(CCO)CC1`, -0.0459%.
In the case of `CCSc1nnc(NC(=O)C2Cc3ccccc3CN2C(=O)c2ccco2)s1` (stereo not drawn) it was -10.3%; in that of `O=C(C1=C[C@@H](c2ccccc2)C[C@@H](OCCCCO)O1)N1CCN(Cc2ccc3c(c2)OCO3)CC1`, -55.2%; in that of `COc1ccccc1NC(=S)NC(NC(=O)CC(C)C)C(Cl)(Cl)Cl` (stereo not drawn), 22.2%.
Regarding `Cc1ccc(C2N(c3ccc(Cl)cc3)C(=O)N3CCCN23)cc1` (stereo not drawn), the “hERG current change (%, negative = inhibition) at 10uM” value is -1.05%.
Then `COc1cc(NC(=O)c2ccccc2)c(OC)cc1NC(=O)CN1C(=O)NC2(CCCCC2)C1=O`, with -70.3%; and `O[C@@H]1CN(Cc2ccc(-n3cccn3)cc2)CC[C@H]1N1CCN(c2ccccc2F)CC1`, with -67.5%.
In the case of `Cc1ccc(N(Cc2ccc(C(=O)NCCSc3ccccn3)cc2)S(C)(=O)=O)cc1C` it was -4.82%.
In the case of `C=CCN(c1ccccc1)S(=O)(=O)c1cccc(C(=O)O)c1` it was 16%.
On to `COc1ccc(-c2csc(-c3cccs3)n2)c(OC)c1`, for which the “hERG current change (%, negative = inhibition) at 10uM” value is 15.8%.
In the case of `O=C(c1ccc(-n2cncn2)c([N+](=O)[O-])c1)N1CCN(c2cccc(Cl)c2)CC1` it was -68.5%; in that of `Cl.c1ccc(CCN=C2CCCc3c2[nH]c2ccccc32)cc1`, -73.2%.
In the case of `Cc1ccc(C)c(NS(=O)(=O)c2cc(C(=O)N3CCc4ccccc4C3)ccc2Cl)c1` it was 8.24%; in that of `Cc1cccc(C(=O)N2CCC(c3nc4ccccc4s3)CC2)c1`, -33.7%; in that of `CC(CN1CCCCC1)C(=O)NNC(=O)C12CC3CC(CC(C3)C1)C2` (stereo not drawn), 3.74%.
In the case of `O=C(CCc1ccccc1)OCCOC(=O)CCc1ccccc1` it was 22.1%.
In the case of `O=C(NCCc1ccccc1)c1ccc2nc(N3CCOCC3)sc2c1`, the “hERG current change (%, negative = inhibition) at 10uM” value is given as 3.75%.
In the case of `CCOc1cc(CNCCc2ccc(S(N)(=O)=O)cc2)ccc1OCc1ccccc1.Cl` it was -55.9%; in that of `CCOCc1nc(C)c(Cl)c(NS(=O)(=O)c2ccc(N)cc2)n1`, 13.9%.
As for `CCOC(=O)c1cc(NC(=O)c2ccc(C)cc2)c(=O)oc1C(F)(F)F`, the “hERG current change (%, negative = inhibition) at 10uM” value is reported as -2.5%.
Then `Cc1cc(CC(C)C)n(-c2nc3ccccc3c(=O)n2OCc2ccccc2)n1`, with -7.08%.
In the case of `COc1ccccc1NC(=O)COC(=O)C1CCN(/C=C/C(=O)C(F)(F)F)CC1` it was -49.6%; in that of `N#CCc1ccc(NC(=O)c2ccc(S(=O)(=O)N3CCOCC3)cc2)cc1`, 1.97%.
Turning to `CC(C)N1CCC(N2CCN(Cc3cccnc3)CC2CCO)CC1` (stereo not drawn), the “hERG current change (%, negative = inhibition) at 10uM” value was 20.3%.
Then `CCNC(=S)N1CCN(C(=O)c2ccco2)CC1`, with 5.8%.
In the case of `N#CC1(N2CCN(C(=O)c3ccccc3)CC2)CCCCC1` it was 30.1%; in that of `Cc1cc(C)nc(NS(=O)(=O)c2ccc(N)cc2)n1`, 12%.
In the case of `Cc1ccccc1Nc1nnc(C)c(=O)[nH]1` it was -11.3%; in that of `CSc1nsc(SC)c1NC(=O)N1CCCC1`, -13.1%.
With `Cc1nc(NCc2ccccc2)c2cc[nH]c2n1`, the “hERG current change (%, negative = inhibition) at 10uM” value is 21%.
As for `CCCn1c(=NC(C)=O)c(C(=O)OCC)cc2c(=O)n3ccccc3nc21`, the “hERG current change (%, negative = inhibition) at 10uM” value amounted to -9.98%.
Then `CCOC(=O)N1CCN(C(=O)C2CCC(CNS(=O)(=O)c3ccccc3)CC2)CC1` (stereo not drawn), with 3.18%; and `COc1ccc(C(C)NC(=O)CCc2ccccc2)cc1` (stereo not drawn), with 10%; and `COCCNS(=O)(=O)c1ccc(Cl)c(C(=O)NC2CCN(Cc3ccccc3)CC2)c1`, with -1.21%.
Then `Cc1ccc(C(C)(C)C)c(OCCN2CCCC2)c1`, with -19.5%; and `COc1ccccc1/C=C/CN1CCC(n2nccc2NC(=O)C2CC2)CC1`, with -59.1%.
In the case of `Cc1ccc(C(=O)Nc2ccc(NC(=O)c3ccc(C)o3)cc2)o1` it was -1.94%.
Turning to `CCC(=O)c1ccc(OCC(=O)NCC2(N3CCCCC3)CCCCC2)cc1`, the “hERG current change (%, negative = inhibition) at 10uM” value is reported as -51.5%.
Then `CCOc1ccc(NC(=O)COc2ccc3c(c2)OCO3)cc1`, with 1.04%; and `CC(C)c1ccc(/C=C/C(=O)NCCCN2CCOCC2)cc1`, with -39%; and `CC1CCN(C(=O)CN(c2ccc3c(c2)OCCO3)S(=O)(=O)c2ccccc2)CC1`, with -26.6%.
Then `CCn1cnc2cc(NCc3ccccc3Cl)ccc21`, with -52.1%; and `CN1CCN(c2ccc([N+](=O)[O-])c(Sc3nncn3C)c2)CC1`, with -9.71%; and `Cc1cccc(NC(=O)c2nc[nH]c2C(=O)N2CCc3ccccc3C2)c1`, with 5.13%.
On to `CCOC(=O)c1cc(C(O)(C(=O)OC)C(F)(F)F)c(/N=C/N(C)C)o1` (stereo not drawn), for which the “hERG current change (%, negative = inhibition) at 10uM” value is on record as -6.94%.
In the case of `Cc1ccc(NCc2nnc(SCC(N)=O)n2CC2CCCO2)c(C)c1` (stereo not drawn) it was 8.71%; in that of `COC(=O)CNC(c1ccccc1)c1cc(Br)ccc1NC(=O)CCN1CCOCC1` (stereo not drawn), -31.7%; in that of `O=C(COC(=O)C1CCN(c2ccc(C(F)(F)F)cn2)CC1)c1ccc(F)cc1`, -0.831%.
In the case of `CCc1ccc(NC(=S)NC2CCN(Cc3ccccc3)CC2)cc1` it was -36.9%; in that of `O=C(NCCCN1CCOCC1)C(=O)NCC1OCCN1S(=O)(=O)c1ccc(F)cc1` (stereo not drawn), -10.2%.
Then `O=C(c1ccc(-n2cccn2)cc1)N1CCN(c2ncccc2C(F)(F)F)CC1`, with -60.4%; and `CCOc1ccccc1C(=O)NC1CC2CCCC(C1)N2C1CC1` (stereo not drawn), with -19%.
Consider `COc1ccc(S(=O)(=O)N2CCOC2CNC(=O)C(=O)NCc2ccncc2)cc1OC` (stereo not drawn), for which the “hERG current change (%, negative = inhibition) at 10uM” value was 10.3%.
Then `COc1ccc(NC(=O)N2CCN(c3ccc([N+](=O)[O-])cc3)CC2)cc1OC`, with -73.2%; and `COc1ccc(S(=O)(=O)Cc2ccc(C(=O)NCCCN3CCc4ccccc4C3)o2)cc1`, with -51.2%; and `O=C(COC(=O)c1ccc(O)cc1)NC1CCCC1`, with 14%.
Then `CCOC(=O)N1CCC(=NNc2ccc(S(=O)(=O)N3CCOCC3)cc2[N+](=O)[O-])CC1`, with -61.3%; and `COc1ccccc1NC(=O)/C(=N/OCc1ccc(C#N)cc1)C(C)=O`, with -18.2%; and `Nc1c(C(=O)NCc2ccc3c(c2)OCO3)c2nc3ccccc3nc2n1CCCN1CCOCC1`, with 1.46%.
